Bioassay records from PubChem.
PostGolgi ctrl: growth inhibition of yeast control strain, primary screen, counter-screen for post-Golgi transport modulator project; actives 5% (n = 98,000); inhibition, % at 10 µM; efflux-deficient yeast background strain, growth absorbance A615, 16 h; AID 738, 2007
CYP2C19 inhib: blockers of cytochrome P450 2C19 activity – biochemical, luminescence, ADME assay, primary screen; CYP2C19 Supersomes, luciferin-H EGE luminescence, 30 min; actives 21% (n = 96,000); inhibition, % at 5 µM;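 active = CYP2C19 inhibition above a set limit at 5 µM in the primary screen, cut at about 50% in these data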
Target sequence (P33261 whole entry, looked up): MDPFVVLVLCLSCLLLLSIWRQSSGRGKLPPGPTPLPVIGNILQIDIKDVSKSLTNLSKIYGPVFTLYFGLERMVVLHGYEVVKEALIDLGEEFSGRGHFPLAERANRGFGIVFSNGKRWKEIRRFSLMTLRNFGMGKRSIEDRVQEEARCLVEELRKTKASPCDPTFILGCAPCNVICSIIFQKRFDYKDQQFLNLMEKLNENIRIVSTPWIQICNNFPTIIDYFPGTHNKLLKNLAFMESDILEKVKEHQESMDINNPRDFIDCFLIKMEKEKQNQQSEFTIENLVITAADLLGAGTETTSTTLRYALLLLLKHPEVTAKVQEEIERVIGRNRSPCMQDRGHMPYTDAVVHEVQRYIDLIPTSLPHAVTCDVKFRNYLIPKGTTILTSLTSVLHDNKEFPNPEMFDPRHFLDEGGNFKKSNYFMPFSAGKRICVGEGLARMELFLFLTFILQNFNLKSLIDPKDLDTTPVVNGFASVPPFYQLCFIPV
CYP2C19 act: human CYP2C19 activators, primary screen, biochemical, luminescence. 96,000 tested, under 10 active. Cytochrome P450 2C19 (Homo sapiens), P33261. recombinant CYP2C19, luciferin-H EGE luminescence; active compounds read high; 0 = fully inhibited enzyme, 1 = untreated enzyme. AID 1025, 2008. activation factor at 5 µM;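 active = activation factor of at least 2 at 5 µM in the primary screen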
PostGolgi yeast: phenotypic screen on post-Golgi transport, primary screen. post-Golgi transport phenotypic cell assay. inhibition, % at 10 µM. actives 0.9% (n = 98,000). AID 739, 2007;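 note: yeast cells grown in 1536-well plates; yeast grown about 18 h at 30C before absorbance read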
CYP2C9 activ: human CYP2C9 activators, primary screen, biochemical, luminescence; Cytochrome P450 2C9 (Homo sapiens), P11712; recombinant CYP2C9, luciferin-H conversion; active compounds read high; factor 1 = untreated enzyme, 0 = blocked; activation factor at 5 µM; actives 1.4% (n = 96,000);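 active = activation factor of 2 or more for CYP2C9 at a 5 µM dose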
CYP2C9 inh: blockers of cytochrome P450 2C9 activity – biochemical, luminescence, ADME assay, primary screen; CYP2C9 Supersomes, luciferin-H conversion; AID 777, 2007; inhibition, % at 5 µM; actives 20% (n = 96,000); P11712;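 active = blocking of liver enzyme CYP2C9 beyond about 50% at 5 µM, limit read from the data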
Numbers stand for hits; - = inactive; . = no result shown. In the library only some 32% were active in any assay of this set; here they are far more common. Cut-off read from the data, not from the text of the source, unless noted: active = inhibition above about 30%; inactive = the rest.

SMILES | PostGolgi ctrl | CYP2C19 inhib | CYP2C19 act | PostGolgi yeast | CYP2C9 activ | CYP2C9 inh
COc1ccc(-c2noc(COc3ccc4ccccc4c3Br)n2)cc1OC | - | - | - | - | - | -
CN(C)S(=O)(=O)Oc1cccc(C(=O)Nc2ccccc2Cl)c1 | - | 52.5 | - | - | - | 51.8
O=c1[nH]c2ccc(Cl)cc2c(-c2ccccc2)c1N1CCOCC1 | - | - | - | - | - | -
N#Cc1c(Sc2ncc(C(F)(F)F)cc2Cl)nsc1C/C=N\OCc1ccccc1Br | - | - | - | - | - | -
Cc1cc(C)nc(SCCS(=O)(=O)Cc2ccccc2)n1 | - | 83 | - | - | - | -
COc1ccc2cc3cc(C(=O)NCCN4CCN(Cc5ccccc5)CC4)oc3nc2c1 | - | - | - | - | - | -
COC(=O)c1ccc(COC(=O)CCc2nc(-c3ccccc3)c(-c3ccccc3)o2)cc1 | - | 67 | - | - | - | 86
CCN1CCCC1CNC(=O)CCc1nc(-c2ccc(C)cc2)no1 (stereo not drawn) | - | - | - | - | - | -
CCSc1nnc(NC(=O)C(CC)(C(F)(F)F)C(F)(F)F)s1 | - | - | - | - | - | 98
CCOC(=O)c1sc(N)c(C(=O)OCC)c1COC(=O)C1CC(=O)N(Cc2ccco2)C1 (stereo not drawn) | - | 91 | - | - | - | 98
Nc1ccc(-n2nncc2-c2ccc(Cl)cc2)cc1 | - | 64 | - | - | - | 57
O=C(NC1CCCCC1)N1CCN(C(=O)c2ccco2)CC1 | - | - | - | - | - | -
Cc1ccccc1NC(=O)CSc1nc2ccccc2o1 | - | 59.0 | - | - | - | -
O=C(NC1(C(F)(F)F)C(=O)Nc2c1c(=O)[nH]c(=O)n2Cc1ccco1)C1CCCCC1 (stereo not drawn) | - | - | - | - | - | -
CCCOc1ccc(C(CC(=O)O)NC(=O)c2cccs2)cc1 (stereo not drawn) | - | - | - | - | - | -
Cc1cc2c(c(=O)n1Cc1ccc3c(c1)OCO3)C(c1cccnc1)C(C#N)=C(N)O2 (stereo not drawn) | - | - | - | - | - | 52
CC(=O)Nc1ccc(NC(=O)C/C(C)=N/NC(=O)C(=O)N2CCCC2)cc1 | - | - | - | - | - | -
COc1ccc(C2=CSC3=C(C(=O)c4cccc(S(=O)(=O)N(C)C)c4)CCN23)cc1 | - | 86 | - | - | - | 64
CCCCCn1c(SCC2CCCO2)nc2cc(C(=O)N3CCC(C(N)=O)CC3)ccc2c1=O (stereo not drawn) | - | - | - | - | - | 53
COC(=O)c1cc2sccc2n1Cc1nc(-c2ccc(OC)cc2)oc1C | - | - | - | - | - | -
CCOC(=O)c1cnc2nc(C(F)(F)F)[nH]n2c1=O | - | - | - | - | - | -
O=C1c2ccccc2C(O)(c2ncc[nH]2)N1CCc1ccccc1 (stereo not drawn) | - | 91.9 | - | - | - | -
O=C(Cn1nnc2c(cnn2-c2ccc(F)cc2)c1=O)c1ccccc1F | - | - | - | - | - | -
O=S(=O)(c1ccc2oc3ccc(S(=O)(=O)N4CCCCC4)cc3c2c1)N1CCCCC1 | - | - | - | - | - | 66
Cc1cc(/C=N/n2cnnc2)c(C)n1-c1ccc(OCc2ccc(F)cc2)cc1 | 61 | - | - | - | - | -
SMILES | PostGolgi ctrl | CYP2C19 inhib | CYP2C19 act | PostGolgi yeast | CYP2C9 activ | CYP2C9 inh
COc1cc2nc(CN3CCN(c4ncc(C(F)(F)F)cc4Cl)CC3)[nH]c(=O)c2cc1OC | . | - | - | . | - | -
Cc1ccc(-c2nn(CC(=O)NCc3cc(-c4nn(C)c(=O)c5ccccc45)ccc3C)c(=O)c3ccccc23)cc1 | - | - | - | - | - | -
O=C(C1CCCN(c2ncccn2)C1)N1CCc2ccccc21 (stereo not drawn) | - | 84 | - | - | - | 72
C/C(=N\OC(=O)c1ccc(Cl)cc1)c1nccs1 | - | - | - | - | - | -
COc1ccccc1C(=O)Nc1ccccc1N1CCN(S(C)(=O)=O)CC1 | - | 69 | - | - | - | 74
CC(C)(C)NC(=O)NC(=O)CSc1nnc2ccccn12 | - | - | - | - | - | -
Cc1ccccc1CN1C(=O)C(O)(CC(=O)c2ccncc2)c2ccccc21 (stereo not drawn) | - | 90 | - | - | - | -
COc1ccc(-c2cc(C(=O)Oc3ccc([N+](=O)[O-])cc3)c3ccccc3n2)cc1 | - | - | - | - | - | -
COc1ccc2c(-c3ccccc3)cc(N3CCOCC3)nc2c1 | - | - | - | - | - | -
CCN1C(=O)N(c2ccc(Cl)cc2)C(C)=CC1(C)C | - | - | - | - | - | -
CCOC(=O)NCc1ccc(S(=O)(=O)Nc2c(C)cccc2C)cc1 | - | 74.7 | - | - | - | -
CCC(C)(C)n1nnnc1C(c1ccc(O)c(OC)c1)N1CCc2ccccc2C1 (stereo not drawn) | - | - | - | - | - | -
COc1ccc(CNC(=O)C2CCCN2C(=O)NC2CCCCC2)cc1 (stereo not drawn) | - | - | - | - | - | -
COc1ccc(-n2c(=O)cc(N3CC(C)OC(C)C3)[nH]c2=O)cc1 (stereo not drawn) | - | - | - | - | - | -
Cc1ccc2cc(CN(CCCO)S(=O)(=O)c3cccc4nsnc34)c(=O)[nH]c2c1C | - | - | - | - | - | 100.4
COc1cc(OC)cc(C(=O)N2c3ccc(F)cc3CCC2C)c1 (stereo not drawn) | 32 | 54 | - | - | - | -
O=C(/C=C/c1cccc2ccccc12)NCCC1=CCCCC1 | - | - | - | - | 2.7 | -
CCOc1ccccc1C(=O)NC(C(=O)OCC(=O)Nc1nnc(-c2ccccc2)o1)C(C)C (stereo not drawn) | - | - | - | - | - | -
CC(C)n1c(SCC(=O)c2ccc3c(c2)OCCO3)nc2c1c(=O)n(C)c(=O)n2C | . | - | - | . | - | -
O=C(COC(=O)CCC1CCCCC1)Nc1ccc(OC(F)F)cc1 | - | - | - | - | - | -
O=C(Nc1nc(-c2cccs2)cs1)c1ccc(S(=O)(=O)N2CCCCC2)cc1 | 41 | - | - | - | - | 60
COCCCNCCOCCOc1ccc(C)cc1[N+](=O)[O-] | - | - | - | - | - | -
COc1ccc(-c2cc(C(F)(F)F)n3nc(C(=O)NCc4ccco4)cc3n2)cc1 | - | - | - | - | - | -
CCCCCCC(=O)c1c(C)[nH]c(C(=O)OCC)c1C | - | - | - | - | - | 71.2
CCc1cccc2c(SCC(=O)NCC3CCCO3)nc(-c3ccc(F)cc3)nc12 (stereo not drawn) | - | - | - | - | - | -
C=CCn1c(SCn2nnc3ccccc3c2=O)nnc1C1CCCCC1 | 32 | 98 | - | - | - | -
CN(C)S(=O)(=O)Oc1cccc(C(=O)Nc2ccc(Cl)cc2)c1 | - | - | - | - | - | 68.0
Cc1ccc(C)c(N2CCN(C(=O)C3CCCN(S(=O)(=O)c4c(C)[nH]c(=O)[nH]c4=O)C3)CC2)c1 (stereo not drawn) | - | - | - | - | - | -
O=C(c1ccccc1)N1CCC(c2nc3c(nnn3Cc3ccco3)c(=O)[nH]2)CC1 | - | - | - | - | - | 53.3
